Bioassay records: PubChem BioAssay, NMMLSC
Rows were chosen to be rich in hits. Some 0.38% of all compounds tested hit in one or more screens of this group.
Rab2A wt mod – changes GTP binding to wildtype dog Rab2A, up or down | GST-Rab2 wt beads, Bodipy-GTP binding, flow cytometry | 190,000 compounds, 0.19% hits | P61105 | GTP binding activity, % at 10 µM;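 active means GTP binding activity at least 20 points away from 100%, either lowered or raised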;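 further: 0% = beads with excess unlabeled GTP and 100% = no-compound control corrected for plate trend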
HRas wt GTP – changes GTP binding to wildtype human HRas | AID 759 | 190,000 compounds, 0.14% hits | GST-Ras wt beads, Bodipy-FL-GTP binding, flow cytometry; actives lie on both sides | GTP binding activity, % at 10 µM;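 active means GTP binding activity at least 20% away from the 100% baseline, either lowered as inhibitor or raised as activator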;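 further: 0% = unlabeled GTP competition control and 100% = no-compound control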
Rac1 wt modul – human Rac1 wildtype GTP binding, inhibitors and activators. GST-Rac1 beads, fluorescent GTP binding, flow cytometry; actives lie on both sides; 0 = cold GTP competed, 100 = untreated. GTP binding activity (% of control), % at 10 µM. 190,000 compounds, 0.27% hits. AID 757;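 active means GTP binding activity at least 20 points away from the 100% control level, either lower or higher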
Rac1 act GTP bind – human Rac1 activated mutant GTP binding change | GST-Rac1 activated beads, fluorescent GTP binding, flow cytometry; actives lie on both sides; 100% means binding = to untreated wells | percent activity (GTP binding), % at 10 µM | 190,000 compounds, 0.11% hits | AID 764;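 active means GTP binding at least 20 percentage points away from the 100% baseline, in either direction, so actives lie on both sides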
Cdc42 wt – changes GTP binding to wildtype human Cdc42. P60953. GST-Cdc42 beads, Bodipy-GTP binding, flow cytometry; actives lie on both sides. percent activity (GTP binding), % at 10 µM. 190,000 compounds, 0.2% hits;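 active means percent activity GTP binding at least 20 points away from the 100% baseline, either down as inhibitor or up as activator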;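 further: median bead fluorescence of bound Bodipy-FL-GTP at 100 nM; 0% = excess unlabeled GTP control and 100% = no compound control; below 100% means less GTP binding so inhibitor and above means activator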
Target sequence (P60953 whole entry, looked up): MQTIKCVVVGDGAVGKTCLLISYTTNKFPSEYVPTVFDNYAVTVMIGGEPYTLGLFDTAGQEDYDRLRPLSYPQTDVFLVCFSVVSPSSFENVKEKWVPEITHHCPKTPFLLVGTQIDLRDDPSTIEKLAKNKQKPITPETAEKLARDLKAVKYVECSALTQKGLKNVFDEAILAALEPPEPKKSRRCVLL
Rab7 wt GTP bind – modulators of GTP binding to dog Rab7 wildtype GTPase. GST-Rab7 beads, fluorescent GTP binding, flow cytometry; actives lie on both sides; untreated = 100%, excess cold GTP = 0%. 190,000 compounds, 0.055% hits. GTP binding activity (percent of control), % at 10 µM;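 active means fluorescent GTP binding to Rab7 beads changed by at least 20 points from the 100% baseline, either direction, mostly lower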;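 further: median green fluorescence of bound Bodipy-FL-GTP per Rab7 bead population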
The depositor's hits bear a star; [ ] = dose if it differs, or a comment.

SMILES	Rab2A wt mod	HRas wt GTP	Rac1 wt modul	Rac1 act GTP bind	Cdc42 wt	Rab7 wt GTP bind
CC1(C)CC(n2[nH]c(=O)c3c2NC(=O)CSC3c2ccccc2)CCO1 (stereo unspecified)	75*	97	102	96	94	96
Cc1ccc(C2SCC(=O)Nc3c2c(=O)[nH]n3C2CCOC(C)(C)C2)cc1 (stereo unspecified)	101	100	102	98	102	101
Cc1sc(-n2c(C)cc(C=C3C(=O)NC(=O)NC3=O)c2C)c(C#N)c1C	82	85	79*	78*	81	89
Cc1ccc(-n2c(O)c(/C=N/c3ncc(Br)cc3Br)c(=O)[nH]c2=O)cc1	94	94	123*[activator]	98	100	94
Cn1c(O)c(C(c2ccccn2)c2c(O)n(C)c(=S)[nH]c2=O)c(=O)[nH]c1=S	99	98	100	99	102	98
Cc1c(N=Nc2c(O)[nH]c(=S)[nH]c2=O)c(=O)n(-c2ccccc2)n1C	100	102	105	98	104	101
Cc1cc(C)cc(N2C(=O)NC(=O)/C(=C\C=C\c3ccco3)C2=O)c1	83	85	78*	84	78*	88
Cc1cc(/C=C2\C(=O)NC(=O)N(c3ccc(Cl)cc3)C2=O)c(C)n1-c1sc2c(c1C#N)CCCC2	91	94	99	86	93	96
